In all, about 33,000 sequences were measured (“e-score”: median about -0.05, highest 2% from about 0.38 on). For the sample, the highest values were picked, then their nearest neighbours and some sequences at random.
What follows are sequences tested against T1, SIX1-Q177R homeodomain (human, UniProt Q15475 108-198, Q177R) (assay: universal protein binding microarray; Universal all-10-mer PBM (8x60K, AMADID 030236), 300 nM GST-tagged protein, Alexa Fluor 488 anti-GST; buffer, salt, pH and temperature not stated (as in Berger); high values mean tight binding). Settings: protein: ivt; tags: N-terminal GST; dsDNA, one strand shown.
T1 sequence: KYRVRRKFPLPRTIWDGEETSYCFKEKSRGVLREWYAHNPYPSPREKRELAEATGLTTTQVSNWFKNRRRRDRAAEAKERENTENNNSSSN
In short: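 Homeodomains fused to GST were made by in vitro transcription/translation and measured by anti-GST western blot with a recombinant GST standard curve. At 300 nM final concentration, they were applied in duplicate to universal 'all 10-mer' protein binding microarrays (8×60K format).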

Sequence | binding signal [E-score]
GGGGGTCA | 0.313 ± 0.0364
CCCCCAAG | 0.227 ± 0.0377
AGTTGGGG | 0.16 ± 0.00841
CACTATAA | 0.253 ± 0.0572
AGGTACAC | 0.452 ± 0.00159
AGTGTCAC | 0.45 ± 0.00611
ATGACACG | 0.4485 ± 0.00163
GGTCCGGA | 0.161 ± 0.0425
TAACACTA | 0.384 ± 0.0373
ACACCGGA | 0.476 ± 0.00539
ACCCGCCT | 0.206 ± 0.00671
GGGTGTAC | 0.4828 ± 0.00134
ACACTGAA | 0.349 ± 0.00868
CCACGACA | 0.27 ± 0.00989
ACACGGAC | 0.367 ± 0.00972
ACGATCCG | 0.232 ± 0.0258
AACCGGGT | 0.218 ± 0.0414
AAACACTG | 0.344 ± 0.0208
ACACCTTG | 0.44 ± 0.00935
AACACTGT | 0.3445 ± 0.00205
AGCGAGTG | 0.268 ± 0.0193
ATGCACCC | 0.19 ± 0.0233

Sequence | binding signal [E-score]
CAATAGTG | 0.17 ± 0.0397
ACGCCCGA | 0.17 ± 0.0302
GTATCCGA | 0.312 ± 0.0026
CACCTCGA | 0.217 ± 0.0155
CGGGTAAC | 0.2 ± 0.000757
ATCGGCAC | 0.175 ± 0.0126
AGGTGTAA | 0.463 ± 0.021
AGAAACGG | 0.152 ± 0.0193
ACCCTAGT | 0.269 ± 0.00753
CTGACTCC | 0.2326 ± 0.00123
ACAAGTGT | 0.344 ± 0.0292
CTACACCA | 0.4741 ± 0.00151
ATAGTGTC | 0.3846 ± 0.00175
ATACTACA | 0.257 ± 0.011
CGCACACA | 0.16 ± 0.0759
CACTCTAC | 0.291 ± 0.0135
GGGTCAGA | 0.196 ± 0.0143
ATATACCC | 0.2382 ± 0.000608
CCACACCC | 0.393 ± 0.0374
CCGTGTCA | 0.465 ± 0.00781
AACACCTG | 0.44457 ± 0.000354
ACCCTCCC | 0.211 ± 0.0163

Sequence | binding signal [E-score]
ACCACACC | 0.407 ± 0.0186
CACCGCCG | 0.375 ± 0.0128
GGCGACAC | 0.44 ± 0.0183
TGACCCCA | 0.279 ± 0.0177
AACACCGG | 0.4831 ± 0.000693
ACACTGCC | 0.429 ± 0.0024
GTATCATA | 0.29 ± 0.00996
TACCCCCA | 0.304 ± 0.00484
CCCGAAGG | 0.193 ± 0.0115
ACCCCGGC | 0.262 ± 0.0281
CACGCTGG | 0.159 ± 0.00563
CTACCACA | 0.154 ± 0.0418
AGATTACA | 0.23 ± 0.00802
CACGGAGG | 0.222 ± 0.0241
GGTGTGTA | 0.411 ± 0.0106
ACTACACT | 0.431 ± 0.0136
ATACGACA | 0.18 ± 0.0318
CACTGGGC | 0.154 ± 0.00412
GAGGGGAC | 0.2 ± 0.0143
ATACCGGA | 0.178 ± 0.0104
CGGTGCCA | 0.19 ± 0.0233
CCCCGGTA | 0.284 ± 0.00694

Sequence | binding signal [E-score]
AGGTGACA | 0.251 ± 0.0589
ACTGATAC | 0.295 ± 0.00533
GGATCTGA | 0.194 ± 0.0532
CACGATGC | 0.182 ± 0.0345
TCAGGGGA | 0.165 ± 0.0187
ACACGTCG | 0.323 ± 0.0129
CACTATAG | 0.192 ± 0.0146
GGTGCCAC | 0.195 ± 0.0196
CAGAGCAC | 0.19 ± 0.0352
ATGTGTAC | 0.23 ± 0.0242
CCTATAAC | 0.194 ± 0.0389
ACACGTTG | 0.331 ± 0.0165
AACCGGTG | 0.299 ± 0.0429
AGTGTTGG | 0.3564 ± 0.000735
CGGGTCAA | 0.2 ± 0.04
CACGGAGC | 0.163 ± 0.00672
AGGTACTA | 0.1967 ± 0.000601
TCATAACA | 0.23 ± 0.0137
ACACGTCA | 0.323 ± 0.0149
AGGGAGTC | 0.239 ± 0.00436
CACACGCC | 0.252 ± 0.0122
ACACTGAG | 0.354 ± 0.00682

Sequence | binding signal [E-score]
AGATACAC | 0.424 ± 0.0151
CCAACTAC | 0.151 ± 0.00402
CTAACACA | 0.209 ± 0.00581
ACCAGACA | 0.234 ± 0.0203
GCGCACAC | 0.289 ± 0.0303
GGGATCAA | 0.189 ± 0.0285
AATAGGTG | 0.207 ± 0.0434
ATGGCCGA | 0.155 ± 0.00984
GATACCGC | 0.293 ± 0.00845
GTGCTGTA | 0.164 ± 0.0245
CGGTGTCA | 0.4918 ± 0.00175
GCACCCGA | 0.235 ± 0.00309
AGTCAGTG | 0.207 ± 0.0189
GGGTCTCA | 0.162 ± 0.0232
CACCTCTG | 0.2874 ± 0.00224
CAGGGTGG | 0.161 ± 0.0171
AGAAACAC | 0.408 ± 0.0147
GGTATCCA | 0.3692 ± 0.00211
ACGAGTTA | 0.205 ± 0.00221
TGTGTCAA | 0.303 ± 0.0203
GTACACTA | 0.432 ± 0.0136
TGTCTAAA | 0.199 ± 0.0261

Source: paper PMC10668032, “Altered binding affinity of SIX1-Q177R correlates with enhanced WNT5A and WNT pathway effector expression in Wilms tumor”
